system: DMPK; details: concentration: 1 μM, replicates: in singlicate; n = 1
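Further: KINOMEscan kinase panel screen.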

| Compound | %Inh [%] |
| --- | --- |
| COc1cc2c(cc1OC[C@@H](O)CO)ncc1c3ccc(C#N)cc3[nH]c21 | 0 |
| COc1ccc(Nc2ncc(C#N)c(Nc3ccccc3C(N)=O)n2)cc1N1CCN(C)CC1.Cl [GSK1558669] | 88 |
| Cc1cccc(-c2nc(-c3ccc(S(C)(=O)=O)cc3)sc2-c2ccncc2)c1 | 0 |
| COc1cc(Nc2nccc(N3CCC(NC(=O)c4cccc(NC(C)=O)c4)C3)n2)cc(OC)c1OC (centres unmarked) [GSK1379754] | 0 |
| Cc1ccc(NC(=O)c2ccnc(N3CCN(C)CC3)c2)cc1-c1ccc(C(=O)NCC2CC2)cc1 [GW775604] | 7 |
| CSc1ccc(-c2cc3ncnc(SCC(=O)O)c3s2)cc1 | 0 |
| c1ccc(-c2cc(-c3c[nH]nc3-c3ccccn3)ccn2)cc1 [GW576604] | 0 |
| O=C(Nc1n[nH]c2cc(-c3cccc(F)c3)ccc12)C1CC1 [SB-735464] | 0 |
| Cc1c(Cn2c(C)nn3c(=O)cc(N4CCOC(C)C4)nc23)cccc1C(F)(F)F (centres unmarked) [GSK2344444] | 0 |
| Cc1nnc(-c2ccc3ncc(-c4ccc(S(C)=O)cc4)n3c2)o1 (centres unmarked) | 1 |
| CN(C(=O)c1ccc(-c2cc(-c3c[nH]nc3-c3ccccn3)ccn2)cc1)C1CCOCC1 [GW810083] | 0 |
| Fc1ccc(-c2ncn(CCCN3CCOCC3)c2-c2ccccn2)cc1 [SB-211742] | 17 |
| COc1cc2c(cc1OCCN1CCN(C)CC1)ncc1c3ccc(C#N)cc3[nH]c21 | 0 |
| O=C(c1ccc(-c2cc(-c3c[nH]nc3-c3ccccn3)ccn2)cc1)N1CCOCC1 [GW812171] | 5 |
| CC(=O)Nc1ccc(COc2ccc(Nc3ccnc4cc(-c5ccccn5)ccc34)cc2)cc1.Cl [GW440148] | 0 |
| O=C(NOCC1CC1)c1ccc(F)c(F)c1Nc1ccc(I)cc1Cl | 0 |
| COc1ccc(Nc2nccc(N3CCC(NC(=O)Nc4cc(C)ccc4C)C3)n2)cc1 (centres unmarked) [GSK1379741] | 0 |
| Cc1ccc(C(=O)NCC(N)=O)cc1-n1c(C)cc(OCc2ccc(F)cc2F)c(Br)c1=O | 0 |

| Compound | %Inh [%] |
| --- | --- |
| Cl.Nc1ncnc2occ(-c3ccc(NC(=O)Nc4cc(C(F)(F)F)ccc4F)cc3)c12 [SB-707548] | 0 |
| Nc1nc(-c2ccc3c(N)n[nH]c3c2)cc(N2CCCC2)n1 [GSK2227430] | 0 |
| CN(C1=C(c2ccccc2)C(=O)NC1=O)c1ccccc1 [SB-334860] | 0 |
| CN1c2ccc(CNc3ccc(F)cc3)cc2-c2c(cnn2C)S1(=O)=O | 1 |
| COc1ccc(S(=O)(=O)NC2CCN(c3cc(C)nc(Nc4cccc(C#N)c4)n3)CC2)cc1.O=C(O)C(F)(F)F [GSK1653539] | 0 |
| O=c1cc(N2CCOCC2)nc2n(Cc3cccc(Cl)c3Cl)c(C3CC3)nn12 [GSK2358994] | 0 |
| N#Cc1ccc(-c2cc(-c3c[nH]nc3-c3ccccn3)ccn2)cc1 [GW693028] | 0 |
| O=C(Nc1cccc(-c2nn3ncccc3c2-c2ccnc(Nc3cccc(C(F)(F)F)c3)n2)c1)c1c(F)cccc1F [GSK299495] | 0 |
| CCc1ccnc(/C=C/c2n[nH]c3cc(Sc4ccccc4C(=O)NC)ccc23)c1 | 6 |
| Cl.Cl.Cl.Fc1ccc(-c2ncn(C3CCNCC3)c2-c2ccnc(Nc3ccccc3)n2)cc1 [SB-238039] | 28 |
| Nc1nccc(-c2c(-c3ccc(F)cc3)ncn2C2CCN(CC(F)(F)F)CC2)n1 [SB-236560] | 11 |
| Cc1cn2c(=O)cc(N3CCOCC3)nc2n1Cc1cccc(Cl)c1Cl [GSK2334006] | 12 |
| COc1ccc(COc2cc(-n3cnc4ccccc43)sc2C(N)=O)cc1 [GSK1024304] | 29 |
| Fc1ccc(-c2ncn(CCCN3CCOCC3)c2-c2cccnc2)cc1 [SB-211743] | 24 |
| CN1c2ccc(NCc3ccc(F)cc3)cc2-c2c(cnn2C)S1(=O)=O | 0 |
| O=C(NCCNc1ccnc(Nc2ccc(F)cc2)n1)c1cc2ccccc2s1 [GSK1379874] | 0 |
| Cc1cccc(-c2nc(Nc3ccc4ncsc4c3)c3ccccc3n2)n1 [GW867588] | 0 |
| NCC(NC(=O)c1cc(-c2cn[nH]c2)c(-c2ccnc3[nH]ccc23)s1)c1ccccc1.O=C(O)C(F)(F)F.O=C(O)C(F)(F)F (centres unmarked) [GSK1325775] | 95.8 |

system: T1, DRAK1; details: concentration: 1 μM, replicates: in singlicate; n = 1
T1 construct: gene STK17A

| Compound | %Inh [%] |
| --- | --- |
| COc1cc2c(cc1OC[C@@H](O)CO)ncc1c3ccc(C#N)cc3[nH]c21 | 98.7 |
| COc1ccc(Nc2ncc(C#N)c(Nc3ccccc3C(N)=O)n2)cc1N1CCN(C)CC1.Cl [GSK1558669] | 99.1 |
| Cc1cccc(-c2nc(-c3ccc(S(C)(=O)=O)cc3)sc2-c2ccncc2)c1 | 0 |
| COc1cc(Nc2nccc(N3CCC(NC(=O)c4cccc(NC(C)=O)c4)C3)n2)cc(OC)c1OC (centres unmarked) [GSK1379754] | 32 |
| Cc1ccc(NC(=O)c2ccnc(N3CCN(C)CC3)c2)cc1-c1ccc(C(=O)NCC2CC2)cc1 [GW775604] | 0 |
| CSc1ccc(-c2cc3ncnc(SCC(=O)O)c3s2)cc1 | 37 |
| c1ccc(-c2cc(-c3c[nH]nc3-c3ccccn3)ccn2)cc1 [GW576604] | 11 |
| O=C(Nc1n[nH]c2cc(-c3cccc(F)c3)ccc12)C1CC1 [SB-735464] | 7 |
| Cc1c(Cn2c(C)nn3c(=O)cc(N4CCOC(C)C4)nc23)cccc1C(F)(F)F (centres unmarked) [GSK2344444] | 1 |
| Cc1nnc(-c2ccc3ncc(-c4ccc(S(C)=O)cc4)n3c2)o1 (centres unmarked) | 0 |
| CN(C(=O)c1ccc(-c2cc(-c3c[nH]nc3-c3ccccn3)ccn2)cc1)C1CCOCC1 [GW810083] | 1 |
| Fc1ccc(-c2ncn(CCCN3CCOCC3)c2-c2ccccn2)cc1 [SB-211742] | 0 |
| COc1cc2c(cc1OCCN1CCN(C)CC1)ncc1c3ccc(C#N)cc3[nH]c21 | 100 |
| O=C(c1ccc(-c2cc(-c3c[nH]nc3-c3ccccn3)ccn2)cc1)N1CCOCC1 [GW812171] | 0 |
| CC(=O)Nc1ccc(COc2ccc(Nc3ccnc4cc(-c5ccccn5)ccc34)cc2)cc1.Cl [GW440148] | 1 |
| O=C(NOCC1CC1)c1ccc(F)c(F)c1Nc1ccc(I)cc1Cl | 0 |
| COc1ccc(Nc2nccc(N3CCC(NC(=O)Nc4cc(C)ccc4C)C3)n2)cc1 (centres unmarked) [GSK1379741] | 0 |
| Cc1ccc(C(=O)NCC(N)=O)cc1-n1c(C)cc(OCc2ccc(F)cc2F)c(Br)c1=O | 0 |

| Compound | %Inh [%] |
| --- | --- |
| Cl.Nc1ncnc2occ(-c3ccc(NC(=O)Nc4cc(C(F)(F)F)ccc4F)cc3)c12 [SB-707548] | 0 |
| Nc1nc(-c2ccc3c(N)n[nH]c3c2)cc(N2CCCC2)n1 [GSK2227430] | 73 |
| CN(C1=C(c2ccccc2)C(=O)NC1=O)c1ccccc1 [SB-334860] | 3 |
| CN1c2ccc(CNc3ccc(F)cc3)cc2-c2c(cnn2C)S1(=O)=O | 0 |
| COc1ccc(S(=O)(=O)NC2CCN(c3cc(C)nc(Nc4cccc(C#N)c4)n3)CC2)cc1.O=C(O)C(F)(F)F [GSK1653539] | 0 |
| O=c1cc(N2CCOCC2)nc2n(Cc3cccc(Cl)c3Cl)c(C3CC3)nn12 [GSK2358994] | 11 |
| N#Cc1ccc(-c2cc(-c3c[nH]nc3-c3ccccn3)ccn2)cc1 [GW693028] | 0 |
| O=C(Nc1cccc(-c2nn3ncccc3c2-c2ccnc(Nc3cccc(C(F)(F)F)c3)n2)c1)c1c(F)cccc1F [GSK299495] | 4 |
| CCc1ccnc(/C=C/c2n[nH]c3cc(Sc4ccccc4C(=O)NC)ccc23)c1 | 12 |
| Nc1nccc(-c2c(-c3ccc(F)cc3)ncn2C2CCN(CC(F)(F)F)CC2)n1 [SB-236560] | 0 |
| Cc1cn2c(=O)cc(N3CCOCC3)nc2n1Cc1cccc(Cl)c1Cl [GSK2334006] | 0 |
| COc1ccc(COc2cc(-n3cnc4ccccc43)sc2C(N)=O)cc1 [GSK1024304] | 16 |
| Fc1ccc(-c2ncn(CCCN3CCOCC3)c2-c2cccnc2)cc1 [SB-211743] | 0 |
| CN1c2ccc(NCc3ccc(F)cc3)cc2-c2c(cnn2C)S1(=O)=O | 0 |
| O=C(NCCNc1ccnc(Nc2ccc(F)cc2)n1)c1cc2ccccc2s1 [GSK1379874] | 8 |
| Cc1cccc(-c2nc(Nc3ccc4ncsc4c3)c3ccccc3n2)n1 [GW867588] | 0 |
| NCC(NC(=O)c1cc(-c2cn[nH]c2)c(-c2ccnc3[nH]ccc23)s1)c1ccccc1.O=C(O)C(F)(F)F.O=C(O)C(F)(F)F (centres unmarked) [GSK1325775] | 90.6 |

— PMC5540273 (PLoS ONE, 2017)
